WRN helicase inh – inhibitors of human WRN helicase; Potency, µM (highest dose often 114 µM), usual class: inhibitors; WRN helicase unwinding, fluorescent forked duplex, kinetic; 0.46% of 360,000 active; Q14191; note: nearly all actives have a fitted effect of over 55% in size
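WRN at 20 nM final was preincubated with compound for 15 min at room temperature; reaction started with 100 nM forked duplex oligonucleotide carrying fluorophore and quencher plus 2 mM ATP (final). Unwinding followed kinetically by red fluorescence (ex 525/em 598 nm).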
L3MBTL1 block – inhibitors of human L3MBTL1; AlphaScreen L3MBTL1–H3K9me1 peptide binding; Q9Y468; AID 485360; 0.66% of 230,000 active; Potency, µM (highest dose often 57.1 µM), usual class: inhibitors; note: nearly all actives have a fitted effect of over 60% in size
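AlphaScreen assay: L3MBTL1 (50 nM final) was preincubated 30 min at room temperature with biotinylated H3(1-15)K9me1 peptide (75 nM final), then 30 min with library compounds; streptavidin donor and nickel chelate acceptor beads (10 ug/mL final) added, 30 min dark.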
APE1 inh – blocks human APE1 abasic DNA cleavage. Potency, µM (highest dose often 65.8 µM), actives largely listed as inhibitors. AID 2517. recombinant APE1, TAMRA/BHQ-2 abasic DNA cleavage fluorescence. 0.35% of 350,000 active; note: nearly all actives have a fitted effect of over 55% in size
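0.75 nM APE1 + cpd, 15 min RT; start w/ 50 nM TAMRA/BHQ-2 THF-abasic dsDNA; kinetic fluor 525/598 nm ×3 reads @60 s; Δ(read3−read1); normalized to DMSO and NSC13755 control wells.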
BLM helicase inh – Bloom syndrome helicase (human) inhibition; AID 2528; 0.2% of 350,000 active; recombinant BLM DNA unwinding, fluorescence dequenching; Potency, µM (highest dose often 56.1 µM), usual class: inhibitors; note: nearly all actives have a fitted effect of over 35% in size
Target sequence (P54132 whole entry, looked up): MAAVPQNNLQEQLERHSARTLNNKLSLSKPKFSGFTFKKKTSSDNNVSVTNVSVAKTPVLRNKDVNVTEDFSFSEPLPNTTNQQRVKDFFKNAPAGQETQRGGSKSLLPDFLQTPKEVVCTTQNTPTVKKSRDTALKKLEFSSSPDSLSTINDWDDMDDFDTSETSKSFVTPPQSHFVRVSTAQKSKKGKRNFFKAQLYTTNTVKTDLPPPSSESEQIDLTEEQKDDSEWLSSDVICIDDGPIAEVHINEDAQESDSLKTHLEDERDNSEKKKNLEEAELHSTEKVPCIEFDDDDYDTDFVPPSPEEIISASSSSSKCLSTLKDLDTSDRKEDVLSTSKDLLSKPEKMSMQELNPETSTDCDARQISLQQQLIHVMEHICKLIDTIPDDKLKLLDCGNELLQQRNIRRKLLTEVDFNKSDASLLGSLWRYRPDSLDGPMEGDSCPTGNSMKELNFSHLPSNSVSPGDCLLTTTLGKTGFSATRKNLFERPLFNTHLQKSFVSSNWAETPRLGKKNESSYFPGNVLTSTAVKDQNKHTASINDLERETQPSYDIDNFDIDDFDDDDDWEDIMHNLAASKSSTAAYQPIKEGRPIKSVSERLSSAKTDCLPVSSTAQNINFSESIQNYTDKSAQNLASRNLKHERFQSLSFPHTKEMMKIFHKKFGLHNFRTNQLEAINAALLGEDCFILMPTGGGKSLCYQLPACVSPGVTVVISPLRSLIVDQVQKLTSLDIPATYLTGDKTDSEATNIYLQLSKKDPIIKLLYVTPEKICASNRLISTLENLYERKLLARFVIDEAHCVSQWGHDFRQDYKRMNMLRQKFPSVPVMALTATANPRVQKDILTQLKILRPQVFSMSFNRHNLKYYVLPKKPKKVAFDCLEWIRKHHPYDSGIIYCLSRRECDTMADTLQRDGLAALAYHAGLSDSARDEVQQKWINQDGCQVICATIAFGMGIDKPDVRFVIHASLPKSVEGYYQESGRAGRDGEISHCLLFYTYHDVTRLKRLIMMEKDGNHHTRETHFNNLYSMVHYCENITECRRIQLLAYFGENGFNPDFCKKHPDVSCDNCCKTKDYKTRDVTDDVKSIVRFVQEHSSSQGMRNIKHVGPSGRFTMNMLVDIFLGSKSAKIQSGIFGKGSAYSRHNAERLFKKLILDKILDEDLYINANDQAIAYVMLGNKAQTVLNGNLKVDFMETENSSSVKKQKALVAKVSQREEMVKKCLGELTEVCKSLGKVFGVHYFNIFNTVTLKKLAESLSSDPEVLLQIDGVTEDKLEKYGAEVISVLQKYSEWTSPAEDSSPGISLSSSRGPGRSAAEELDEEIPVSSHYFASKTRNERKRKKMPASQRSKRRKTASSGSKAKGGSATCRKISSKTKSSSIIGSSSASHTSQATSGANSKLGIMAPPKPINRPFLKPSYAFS
RECQ1 helicase – RECQ1 (human) helicase inhibition. RECQ1 DNA unwinding, red fluorescence kinetic read. Potency, µM (highest dose often 57.3 µM), usual class: inhibitors. 0.54% of 240,000 active. AID 2549; note: nearly all actives have a fitted effect of over 30% in size
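RECQ1T1 50 nM; forked duplex (20 bp + 30-nt ss tails) 200 nM, ATP 2 mM final; pH 8.0, 2 mM MgCl2, 2.5 ug/ml poly(dI-dC); 15 min compound preincubation; discontinuous kinetic read over 2 h at RT.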
Hits are given with their value; n = inactive; u = inconclusive; x = no result shown; [ ] = another dose, or the depositor's remark. Compounds with a hit are over-represented: about 0.92% of the library has one in this group of screens. Calls come from the whole dose curve; as a rule, active = well fitted curve in the direction sought with a large enough effect; inconclusive = small, poorly fitted or top-dose-only effect, or another doubt; inactive = no such curve, though single readings can be large; an effect the other way counts as inactive or inconclusive.

SMILES	WRN helicase inh	L3MBTL1 block	APE1 inh	BLM helicase inh	RECQ1 helicase
O=C(C[C@@H]1C/C=C\C[C@H](NC(=O)OCC2c3ccccc3-c3ccccc32)C(=O)OC[C@@H]2CCCN2C1=O)NCCO	n	n	9.5µM	x	x
Cc1c(C(=O)NCCc2ccc(Cl)cc2)sc2nc3n(c(=O)c12)CCCC3	x	x	x	n	x
CC(O)CN(CCN(CC(C)O)CC(C)O)CC(C)O (stereo unspecified)	x	x	x	n	x
O=C(Nc1scc(-c2ccc(F)cc2)c1C(=O)O)c1ccco1	n	x	n	n	n
Cn1nnnc1SCC(=O)N1N=C(c2ccc(Cl)cc2)CC1c1ccco1 (stereo unspecified)	n	n	n	x	x
COc1cc(OC)c2c(O)c3c(c(-c4c5c(c(O)c6c(OC)cc(OC)cc46)CO[C@@H](C)[C@H]5O)c2c1)[C@H](O)[C@H](C)OC3	50µM	u	u	u	25µM
COC(=O)N1C(c2ccccc2)=Cc2ccccc2C1CC(C)=O (stereo unspecified)	x	x	n[12.4 µM]	n[12.4 µM]	n[11.5 µM]
COc1cccc([C@@H]2Oc3ccc(Br)cc3C[C@H]2OC(=O)NS(=O)(=O)c2ccc(F)cc2)c1	x	x	n	n	n
CN(C)c1ccc(/C=C2/SC(=O)N(CCN=C3NS(=O)(=O)c4ccccc43)C2=O)cc1	n	n	n	n	n
Cc1ccc(NC(=O)/C(=C\c2ccco2)NC(=O)c2ccco2)cc1	n	x	n	n	x
CCn1c(C)cc(/C=C2\NC(=O)N(CC(=O)Nc3cccc(C)c3)C2=O)c1C	n	n	n	n	n
COc1ccc(Cn2c(C)nc3c(c2=O)c2nc4ccccc4nc2n3Cc2ccco2)cc1	8.4µM	x	x	x	x
COC(=O)[C@@]1(Cc2ccc(OC)cc2)[C@H]2c3cc(C(=O)N(C)C)n(Cc4ccsc4Br)c3C[C@H]2CN1C(=O)c1ccccc1	x	x	n	n	n
O=c1c2ccccc2sn1-c1ccccc1	50µM	x	n	n	n
COc1ccc2ccc3c(c2c1)N=C[C@]1(O3)N(C)c2ccccc2C1(C)C	11µM	n	n	n	n
COc1ccc(N2C(=O)C3CC(C)=C(C)CC3C2=O)c(OC)c1 (stereo unspecified)	n	x	n	n	n
O=C(O)COc1ccc2c(c1)O/C(=C\c1ccco1)C2=O	u	x	13µM	n	x
CCOc1ccc(NC(=O)CN(C)C(=O)c2cc(-c3ccco3)nc3ccccc23)cc1OCC	n	x	x	x	x
COc1ccc(S(=O)(=O)c2c(N)n(Cc3ccco3)c3nc4ccccc4nc23)cc1	35µM	28µM	n	u	n
Cc1ccccc1NC(=O)CSc1ccsc1[N+](=O)[O-]	50µM	25µM	u	n	u
COc1cccc(/C=N/N2C(=O)CSC2=S)c1O	u	25.1µM	n	n	n
O=c1c2ccccc2[nH]c2ccc(O)cc12	50µM	x	u	n	x
C=CC[n+]1c(/C=C2\C=Cc3cc(C)ccc3N2CC)ccc2ccccc21	50µM	u	n	n	n
N#CC1=C(N)Oc2cc(N)ccc2C1c1ccsc1 (stereo unspecified)	n	n	n	n	n
O=C(O)C1CCCCC1C(=O)Nc1cccc(Br)c1 (stereo unspecified)	50.1µM	12.6µM	0.474µM	x	x
SMILES	WRN helicase inh	L3MBTL1 block	APE1 inh	BLM helicase inh	RECQ1 helicase
CCOc1cc(/C=C2\C(=O)N(CCc3ccc(OC)c(OC)c3)C(C)=C2C(=O)OC)ccc1O	79.4µM	n	n	n	n
O=C(O)C1(C(=O)O)CCC1.[NH2-].[NH2-].[Pt+2]	x	x	11µM	n	n
CC(=O)c1ccccc1NS(=O)(=O)c1cccc2nonc12	n	x	n	n	x
O=C(Nc1cccc(Br)c1)C1CCCC1	n	x	x	x	x
Cc1ccc(-c2cc(C(F)(F)F)c(C#N)c(=O)[nH]2)cc1	u	n	n	n	n
CCCSc1nsc(SCCC)c1C#N	n	x	n	n	n
Cc1oc2c(O)c(O)ccc2c(=O)c1-c1ccccc1	n	x	n	n	10µM
Cc1ccc(CNC(=O)CN2C(=O)COc3ccccc32)cc1	x	x	x	n	x
COC(=O)C1=C(C)N(Cc2ccc(C)cc2)C(=O)/C1=C\c1ccc(O)c(OC)c1	n	n	n	n	n
O=c1cc(-c2ccccc2O)oc2c(O)c(O)ccc12	x	x	3.55µM	n	3.16µM
Cc1nc2ccccc2c(=O)n1/N=C/c1c(O)ccc2ccccc12	n	22µM	n	n	n
O=C(CN1CC(=O)Oc2ccccc21)OCC(=O)c1ccc(F)cc1	n	18µM	n	n	n
CCCC(=O)c1cc(O)c(O)cc1O	x	x	0.89µM	x	1.1µM
C/C(=N\Nc1ccc(C(=O)O)cc1)c1ccc2c(c1)Nc1ccccc1S2	n	28µM	n	n	n
CN(C1=C(N2CCOCC2)C(=O)c2ccccc2C1=O)c1ccccc1	n	25µM	n	n	n
c1ccc(-c2n[nH]c(-c3ccccn3)n2)nc1	n	2µM	n	n	n
O=C(Nc1ccccc1F)c1ccc(O)c2ncccc12	x	28µM	n	x	x
CC(=O)OC[C@@H]1O[C@@H](O/N=C2/C[C@@H](O)[C@@H](O)[C@@H]3[C@H]4C(=O)N(c5ccc(F)cc5F)C(=O)[C@@H]4CC[C@@H]23)[C@H](OC(C)=O)[C@H](OC(C)=O)[C@@H]1OC(C)=O	x	x	n[12.4 µM]	n[12.4 µM]	n[11.5 µM]
CCOC(=O)C1=C(O)/C(=C\c2cccs2)N=C1C	n	n	n	n	n
